The campaign covered roughly 47,000 compounds. About 95 (0.2%) were called active. No stated cut-off is given here; in the data, active means inhibition above about 30%; inactive means the rest. Only a selection was taken, and actives are over-represented in it overall.
Target: Ubiquitin carboxyl-terminal hydrolase isozyme L1 (Homo sapiens) (UniProt P09936)
Test: blocks human UCHL1 ubiquitin-rhodamine cleavage (AID 1645859)
Conditions: purified UCHL1, Ub-rhodamine cleavage fluorescence; at 20 µM; hits give high values

Chain of Ubiquitin carboxyl-terminal hydrolase isozyme L1 (Homo sapiens) (P09936 whole entry, looked up): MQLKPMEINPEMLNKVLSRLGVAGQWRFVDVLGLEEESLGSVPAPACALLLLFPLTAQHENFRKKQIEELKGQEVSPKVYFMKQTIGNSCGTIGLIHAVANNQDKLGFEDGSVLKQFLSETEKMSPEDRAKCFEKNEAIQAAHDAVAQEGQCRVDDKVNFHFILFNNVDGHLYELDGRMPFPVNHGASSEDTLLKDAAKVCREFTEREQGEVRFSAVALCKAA

inhibition, active:
CC1(C)Cc2c(c(-c3ccco3)nc3sc4c(SCCCc5ccccc5)ncnc4c23)CO1 56.3%

inhibition, inactive:
O=C(Cn1cnc2cc3c(cc21)OCCO3)NCCc1ccccc1 -0.00331%
O=C(O)c1ccccc1-c1ccccc1C(=O)Nc1ccccc1O 1.93%
COc1ccc(C)cc1NC(=O)c1coc(NC(=O)c2ccco2)n1 -2.46%
COc1ccc(C(Nc2ccc(S(=O)(=O)NCC3CCCO3)cc2)C(=O)NCC2CCCO2)cc1 (configuration not stated) 1.49%
COCCn1ccc2nc(C)c(C(=O)N3CCN(c4cc(C)ccc4C)CC3)cc2c1=O 1.94%
O=C(C1CCCN(S(=O)(=O)c2ccccc2)C1)N1CCN(CCc2ccccn2)CC1 (configuration not stated) -1.48%
CCN1CCN(c2ccc(-c3nc(-c4cccc(F)c4)no3)cn2)CC1 -1.45%
O=C(NC1CCOCC1)N[C@H]1C[C@H]2CN(Cc3ccccc3)Cc3ccccc3CN2C1 1.49%
O=C1COC2(CCN(C(=O)C3(c4ccccc4)CCOCC3)C2)CN1c1ccc(F)cc1 (configuration not stated) 2.68%
Cc1nn(-c2ccc(Cl)cc2)c2c1C(c1cccc(Br)c1)N1C(=N2)N(C)c2c1c(=O)n(C)c(=O)n2C (configuration not stated) -0.542%
O=C(C1=Cc2ccccc2OC1)N1CCN(c2ccccc2)CC1 0.226%
Cc1ccc(S(=O)(=O)N2CCC(c3nc(C(=O)N(C)C)c(C)o3)CC2)c(C)c1 -3.64%
O=C(NCCN1CCOCC1)C1CCN(c2ccc(N3CCCCC3)nn2)CC1 -0.229%
Cc1ncc(-c2ccncc2)c(C2CCN(C(=O)c3cnccn3)CC2)n1 0.226%
Cc1nc(NCCO)c2sc3nc4c(cc3c2n1)COC(C)(C)C4 3.92%
O=C(Cn1cnc(S(=O)(=O)N2CCOCC2)c1)Nc1cccc(Cl)c1 2.46%
O=C(Nc1nnc(-c2cccc([N+](=O)[O-])c2)o1)C1CCN(S(=O)(=O)c2ccc3c(c2)CCC3)CC1 5.08%
CC(C)Cc1cc(-c2nn3c(-c4ccccc4Cl)nnc3s2)n[nH]1 5.44%
O=C(Nc1nc2nc(-c3ccccc3)cc(=O)n2[nH]1)C1CCCCC1 4.88%
CCOC(=O)C(Cc1ccccc1)NC(=O)CCC(=O)c1ccc(OC)cc1 (configuration not stated) 1.4%
Cc1nc(Nc2ccccn2)cc(C2CCCN2Cc2ncc[nH]2)n1 (configuration not stated) -2.35%
O=C(CCc1c[nH]c2ccccc12)N1CCN(C(=O)C2CCCO2)CC1 (configuration not stated) -0.0658%
O=C(Cc1ccccc1Cl)Nc1ccc(N2CCOCC2)cc1 2.8%
CCc1nnc2ccc(C(=O)N3CCN(c4ccccn4)CC3)cn12 1.5%
COC[C@H]1C[C@@H]2CN(S(=O)(=O)c3ccccc3OC)C(C)[C@H]1N2C (some centres not stated) 0.608%
CCCCCCSc1ncnc2c1sc1nc(-c3ccccc3)c3c(c12)CC(C)(C)OC3 -2.54%
CCOc1ccccc1-c1nc(-c2nnn(Cc3ccccc3)c2C)no1 7.54%
Cc1ccc(Cn2cc(-c3noc(-c4ccccn4)n3)nn2)cc1 -0.677%
COCCNC(=O)c1cc(-c2ccn(C3CCCC3)n2)n2ccccc12 -0.227%
Cn1cc2nc(SCC(=O)NCc3ccc(Cl)cc3)n(CC3CC3)c(=O)c2n1 -3.8%
Cc1nc(N2CCOCC2)ncc1-c1cc(=O)[nH]c(N2CCC(Cc3ccccc3)CC2)n1 5.31%
O=C1CC2(C(=O)N(Cc3cccc(Cl)c3)c3ccccc32)c2cn[nH]c2N1 (configuration not stated) -5.23%
Cc1cc(/C=C2/C(=N)N3C=CSC3=NC2=O)c(C)n1-c1ccc(F)cc1 -13%
O=C1CCCN1c1ccc(S(=O)(=O)N2CCc3ccccc3C2)cc1 -1.26%
CNCC(=O)N1CCCC(c2nc(C)cc(Nc3cccc(C)n3)n2)C1 (configuration not stated) 0.00326%
O=C(C1CCCN(c2cnc3nccnc3c2)C1)N1CCCCCC1 (configuration not stated) -42.4%
CN1Cc2ccccc2CC2(CC(Nc3ccc(C(=O)O)cc3)C2)C1=O (configuration not stated) -3.39%
O=C(COc1cccc2ccc(N3CCC(Cc4ccccc4)CC3)nc12)NCc1ccc(F)cc1 2.33%
CC(=O)NCc1nc(-c2ccc3c(c2)nc(C)c(=O)n3C2CCCC2)no1 -31.3%
Cc1ccc(CN2CN(C3CCN(C(=O)c4ccoc4)CC3)CC2=O)c(C)c1 -0.0513%
Cc1ccc(C)c(CSC2=NCCN2C(=O)c2ccco2)c1 -0.972%

Source: PubChem BioAssay AID1645859 (Buhrlage Lab, Dana-Farber Cancer Institute and Novartis …, 2021)
